Assay outcomes from PubChem.
In the library only some 1.9% were active in any assay of this set; here they are far more common.
SDO1 yeast rescue – compounds rescuing growth of sdo1-depleted yeast, bone marrow failure model; S. cerevisiae sdo1-depleted JHY4D growth rescue, OD600 30 h; active compounds read high; pdr5 snq2 efflux-pump mutant strain; z-score at 10 µM; hit rate 0.21% among 140,000;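 active = z-score above 3 at both the 24 hr and the 30 hr optical density reads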;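 also: z-score against mean and SD of all compound wells on the same plate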
S1P2 blocker – blocks the human S1P2 receptor | O95136 | cell-based S1P2 antagonist assay, inhibition at 5 uM | inhibition, % at 5 µM | hit rate 0.21% among 97,000 | AID 736; in the data active = inhibition above about 45%;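 also: CRE beta-lactamase reporter cells expressing human S1P2 stimulated with S1P; 0% = agonist at EC80 alone and 100% = agonist plus reference antagonist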
S1P2 ag – activates the human S1P2 receptor; O95136; hit rate 0.46% among 97,000; S1P2-expressing cell line, agonist reporter read-out; activation, % at 4.5 µM; in the data active = activation above about 16%;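 also: 0% = vehicle low control and 100% = maximal reference agonist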
GALR2 ag – GALR2 (human) receptor agonism; AID 803; GALR2-expressing cells, agonist activation read-out; O43603; activation, % (test concentration not listed); hit rate 0.48% among 140,000; in the data active = activation above about 5%, passing the limit was not always enough;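 also: 0% = vehicle buffer wells and 100% = reference agonist at full effect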
Target sequence (O43603 whole entry, looked up): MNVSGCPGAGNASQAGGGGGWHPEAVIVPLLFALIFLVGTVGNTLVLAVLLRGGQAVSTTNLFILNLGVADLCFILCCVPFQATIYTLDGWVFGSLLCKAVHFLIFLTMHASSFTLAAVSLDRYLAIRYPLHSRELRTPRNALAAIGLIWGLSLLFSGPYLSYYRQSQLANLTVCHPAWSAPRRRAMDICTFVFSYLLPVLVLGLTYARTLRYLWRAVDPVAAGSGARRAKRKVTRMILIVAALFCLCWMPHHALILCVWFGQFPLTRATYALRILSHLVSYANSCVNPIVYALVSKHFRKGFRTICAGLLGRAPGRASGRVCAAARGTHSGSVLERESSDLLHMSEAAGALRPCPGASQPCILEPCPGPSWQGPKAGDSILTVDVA
GALR2 blocker – blocks the human galanin receptor 2; hit rate 0.39% among 140,000; O43603; inhibition, % at 4 µM; GALR2-expressing cells, antagonist mode; AID 828;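 also: cells stimulated with galanin 1-16 at roughly its EC80; 0% = agonist challenge control and 100% = basal control without agonist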
FAK inh – FAK (human) kinase inhibition; biochemical FAK kinase activity assay; Q05397; hit rate 0.84% among 97,000; inhibition, %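 (tested at 7 µM)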; in the data active = inhibition above about 19%;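 also: 0% = DMSO and 100% = reference compound high control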
GALR2 ant conf – confirmation of human galanin receptor 2 (GALR2) antagonists; shares compounds with GALR2 blocker; GALR2-expressing cells, antagonist mode, inhibition; inhibition, % at 4 µM; hit rate 60% among 480; AID 866;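 also: cells stimulated with galanin at about its EC80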
BLA inhib ctr – inhibits beta-lactamase reporter in GALR2 antagonist counterscreen. shares compounds with GALR2 blocker. CHO NFAT-BLA reporter, beta-lactamase FRET, thapsigargin-stimulated. inhibition, % at 4.2 µM. hit rate 36% among 480. AID 867;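 active = inhibition above the mean inhibition across tested compounds plus 3 SD, cut at about 27% in these data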;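 also: 0% = 500 nM thapsigargin stimulated wells and 100% = unstimulated BSA only wells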
* = called active by the depositor; x = no result shown. Rule as the data show it, unless noted: active = inhibition above about 27%; inactive = the rest.

SMILES	SDO1 yeast rescue	S1P2 blocker	S1P2 ag	GALR2 ag	GALR2 blocker	FAK inh	GALR2 ant conf	BLA inhib ctr
CCCCOC(=O)Cn1c2ccc(OC)cc2c2nc3ccccc3nc21	-0.58	-2	0	-2	-10	13	x	x
Nc1ccc2c(C(F)(F)F)cc(=O)oc2c1	0.34	35	3	2	39*	-1	23	46*
Cc1ccc(-c2csc3ncn(-n4c(C)ccc4C)c(=O)c23)o1	-1.4	7	-4	-1	-5	0	x	x
COc1ccc(OCCCc2c(C)n[nH]c2C)cc1	1.2	-9	-2	-2	-17	-1	x	x
O=C(NCc1ccccc1Cl)c1ccc(S(=O)(=O)Nc2cccc(C(F)(F)F)c2)cc1	-0.58	x	x	-1	10	x	x	x
COc1cc([N+](=O)[O-])ccc1NC(=O)CSc1nc2ccccc2n1-c1ccccc1	-0.22	x	x	-1	-5	x	x	x
CCCn1c(C)nc2c(c1=O)c1nc3ccccc3nc1n2CCc1ccccc1	x	-2	-4	-3	4	-3	x	x
Cc1c(CN(C)C(=O)c2nn(C)cc2[N+](=O)[O-])cnn1C	0.39	x	x	0	5	x	x	x
Cc1ccc(Oc2nccc(-c3ccc(Cl)cc3)n2)cc1	-1.4	21	-3	0	-11	5	x	x
Cc1cc(C)nc(SCC(=O)Oc2ccc3oc(=O)cc(C)c3c2)n1	1.3	3	-7	-2	-2	1	x	x
Cc1ccc(N=Cc2sc(O)c3ccccc23)cc1	-0.86	38	-8	-2	28*	-3	32*	32*
CC(=O)Nc1nc2n(n1)C(c1ccc(F)cc1)C=C(c1ccccc1)N2 (stereo not given)	-1.1	56*	-9	-2	31*	1	28*	45*
O=C1Nc2ccccc2/C1=N\c1sc2c(c1C(=O)Nc1ccccc1)CCCC2	-0.92	-2	-8	-4	29*	1	5	-5
O=C(Nc1ccccc1)Nc1cc(OCC(F)(F)F)cc(OCC(F)(F)F)c1	-1.4	x	x	-2	27*	x	19	12
C=CCN1C(=O)N/C(=C/c2ccc(N3CCOCC3)o2)C1=O	0.67	x	x	1	38*	x	14	13
CCn1c2ccc(C)cc2c2nc3cc(C(=O)O)ccc3nc21	-0.37	x	x	-1	28*	x	34*	4
CCN(CC)S(=O)(=O)c1cccc(C(=O)N[C@H](C(=O)Nc2nc3ccc(F)cc3s2)C(C)C)c1	0.4	x	x	1	-2	x	x	x
c1ccc(CN2CCN(c3ncnc4c3[nH]c3ccccc34)CC2)cc1	-1.2	78*	-6	0	36*	9	40*	19
Cn1c(NC(=O)c2ccc(F)c(F)c2)cc(=O)n(C)c1=O	0.61	x	x	-1	28*	x	16	11
Cc1ccc(C(=O)NCCCN2CCOCC2)cc1	x	-4	-5	-2	-15	-2	x	x
CCOC(=O)COc1ccc(S(=O)(=O)NCc2ccncc2)cc1	0.08	43	-4	-1	33*	0	33*	1
O=C(/C=C/c1ccccc1F)c1cccc([N+](=O)[O-])c1	-1.6	x	x	-1	-3	x	x	x
COc1ccc(C2C=C(c3ccc(Cl)cc3)Nc3nc(NC(C)=O)nn32)cc1 (stereo not given)	-0.76	21	-11	-2	22	-2	x	x
CC(C)Oc1ccccc1/C=N/Nc1ccccc1[N+](=O)[O-]	-0.79	x	x	-3	3	x	x	x
CCN(c1ccccc1)S(=O)(=O)c1ccc(C(=O)Oc2ccc(C(C)=O)cc2)cc1	0.31	x	x	-1	1	x	x	x
SMILES	SDO1 yeast rescue	S1P2 blocker	S1P2 ag	GALR2 ag	GALR2 blocker	FAK inh	GALR2 ant conf	BLA inhib ctr
O=C(COC(=O)c1ccccc1C(=O)c1ccc(Cl)c([N+](=O)[O-])c1)NC1CCCCCC1	-1.1	59*	3	-2	31*	0	64*	52*
O=C(N/N=C/C(Br)=C/c1ccccc1)c1n[nH]c2c1CCC2	-0.94	15	0	0	37*	3	33*	60*
Cc1cc(-c2nnc3n2CCCCC3)c(C)n1-c1ccccc1	-0.18	-10	-4	0	-4	1	x	x
O=c1c2c(-c3cccs3)csc2ncn1-c1ccc(Br)cc1	-2.1	-38	2	0	55*	1	13	8
Cc1ccccc1NC(=O)/C=C/c1ccc([N+](=O)[O-])s1	-1.5	x	x	1	34*	x	60*	62*
COc1ccc(NC(=O)C(Sc2nnc3ccccn23)c2ccccc2)cc1Cl (stereo not given)	-0.07	x	x	-1	8	x	x	x
Cc1ccc2c(Cl)c(C(=O)Nc3cc(C)on3)sc2c1	0.45	5	-3	-2	29*	-5	10	11
CC(C)CNC(=O)COC(=O)c1c2c(nc3ccccc13)/C(=C/c1cccs1)CC2	-0.77	x	x	3	31*	x	38*	44*
CCOc1ccc(S(=O)(=O)NCc2ccncc2)cc1	1.3	64*	-5	-4	34*	-2	53*	8
COc1cc2nc(/C=C/c3ccc(N(C)C)cc3)sc2cc1SC	-1.6	x	x	5.2*	52*	x	60*	67*
CNS(=O)(=O)c1cnccc1N1CCN(c2cccc(C(F)(F)F)c2)CC1	-0.14	7	-5	-2	15	5	x	x
Cc1n[nH]c(C)c1N1C(=O)c2cccc3c(N4CCCCCC4)ccc(c23)C1=O	-1.1	33	-10	1	18	-2	x	x
Cc1cccc(-n2nc3c([n+]2[O-])CCc2nonc2-3)c1C	-0.77	x	x	0	5	x	x	x
CN(/C(=N\S(=O)(=O)c1ccccc1)C(F)(F)F)c1ccccc1	1.2	2	-4	-1	-9	10	x	x
COc1cc(/C=C(/C(=O)c2cccs2)c2nc3ccccc3[nH]2)cc(OC)c1O	1.1	44	-9	-3	32*	1	31*	34*
CCn1c(SCC(=O)NCc2ccco2)nnc1-c1c[nH]c2ccccc12	0.77	-12	-3	0	5	0	x	x
O=C(CCc1nc2ccccc2s1)OCc1ccccc1	0.01	x	x	0	1	x	x	x
CC(=O)c1ccc(NC(=O)c2cc3nc4c(c(C(F)(F)F)n3n2)CCCC4)cc1	-0.8	-19	-1	-1	31*	-2	2	1
N/C(=N\S(=O)(=O)c1ccc(Cl)s1)c1ccccc1	0.09	14	-5	-1	11	-2	x	x
COC(=O)c1cc(-c2cccc(OC)c2)on1	-0.1	5	-5	-1	-12	0	x	x
O=C1/C(=C/c2ccc(N3CCOCC3)o2)SC(=Nc2ccccc2)N1CCc1c[nH]c2ccccc12	0.45	68*	-8	2	28*	2	27*	43*
Cc1cc(Nc2cccc(Cl)c2)nc(NCc2ccccc2)n1	-2.1	x	x	0	31*	x	51*	25
